# Laboratory results reported in PubChem BioAssay (EPA / NIEHS).
# Results filed as inconclusive are left out. Active and inactive are the calls of the source. Rule for the calls, unless noted: active = hit-call score of the fitted dose curve at least 0.9, where 1 is the maximum; inconclusive = response in the unintended direction; inactive = score below 0.9.
# Key:
# [1] = TOX21_p53_BLA_p2_viability: Viability Assessment in the Tox21 HCT-116 p53 Agonism Beta-lactamase Assay, Phase 2 (AID 2283591);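 note: compound exposure lasted 16 h at 37 °C; actives lower the ATP signal meaning cytotoxicity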
# Method in brief: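 HCT-116 p53-bla cells (4000/well) rested 5 h at 37C, then received compounds in DMSO (217-fold dilution) for 16 h at 37C, 5% CO2. After the CCF4 read, CellTiter-Glo was added; ATP luminescence was read after 30 min at room temperature.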
# [2] = target: Cellular tumor antigen p53 (Homo sapiens) (UniProt P04637); test: TOX21_p53_BLA_p2_ratio: Tox21 HCT-116 p53 Agonism Beta-lactamase Assay, Ratio, Phase 2 (AID 2283592)
# Method in brief: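 DMSO-normalized, positive-direction endpoint derived from the 460 nm/530 nm FRET ratio in HCT116 p53 beta-lactamase reporter cells exposed 16 h at 37C and loaded with CCF4-AM for 2 h.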
# [3] = TOX21_p53_BLA_p3_viability: Viability Assessment in the Tox21 HCT-116 p53 Agonism Beta-lactamase Assay, Phase 3 (AID 2283593);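 note: cells exposed to compound for 16 h before reading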
# Method in brief: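 HCT-116 cells (4000/well) rested 5 h at 37C, then got DMSO compounds by pin tool (217-fold dilution) for 16 h at 37C, 5% CO2. After the bla read, CellTiter-Glo was added and luminescence read at 30 min, room temperature.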
# [4] = target: Cellular tumor antigen p53 (Homo sapiens) (UniProt P04637); test: TOX21_p53_BLA_p3_ratio: Tox21 HCT-116 p53 Agonism Beta-lactamase Assay, Ratio, Phase 3 (AID 2283596)
# Method in brief: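 Cells were seeded at 4000/well, rested 5 h at 37C, then dosed with DMSO compound solutions (217-fold dilution) for 16 h. CCF4-AM substrate was loaded for 2 h at room temperature, and the 460/530 nm emission ratio was fitted for gain of signal versus DMSO.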
# [5] = target: Cellular tumor antigen p53 (Homo sapiens) (UniProt P04637); test: TOX21_p53_BLA_p5_ratio: Tox21 HCT-116 p53 Agonism Beta-lactamase Assay, Ratio, Phase 5 (AID 2283599)
# Method in brief: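 HCT-116 cells carrying a p53-inducible beta-lactamase reporter were seeded at 4000 cells/well and dosed after 5 h with compound in DMSO (217-fold dilution). After 16 h at 37C, CCF4-AM substrate was added for 2 h, and the 460/530 nm emission ratio was scored as gain-of-signal versus DMSO.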
# [6] = TOX21_p53_BLA_p5_viability: Viability Assessment in the Tox21 HCT-116 p53 Agonism Beta-lactamase Assay, Phase 5 (AID 2283600)
# Method in brief: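 Here cell health was gauged by ATP levels in wells holding 4000 cells, each treated 16 h with DMSO-delivered compounds at 217-fold dilution; reduced luminescence marked toxicity.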
# [7] = target: Cellular tumor antigen p53 (Homo sapiens) (UniProt P04637); test: TOX21_p53_BLA_p4_ratio: Tox21 HCT-116 p53 Agonism Beta-lactamase Assay, Ratio, Phase 4 (AID 2283601)
# Method in brief: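 HCT116 cells carrying an inducible beta-lactamase reporter were plated at 4000 cells/well, rested 5 h, then exposed to compounds in DMSO (217-fold dilution) for 16 h at 37C. CCF4-AM substrate was loaded 2 h at room temperature; 460/530 nm emission ratio scored gain-of-signal versus DMSO.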
# [8] = CCTE_Harrill_HTTr_Viability_MCF7: CCTE's 6-hour Cell Viability Assessment for the High-Throughput Transcriptomics (HTTr) Platform, in MCF-7 cells cultured in DMEM + 10% fetal bovine serum, Harrill Lab (AID 2284010; active = hit-call score of the fitted dose curve at least 0.9, where 1 is the maximum; inactive = score below 0.9)
# Method in brief: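 Read-out is propidium iodide gain of signal by high-content imaging, reflecting membrane integrity loss. Measurements are taken 6 h after dosing, eight concentrations per chemical, with DMSO serving as baseline for bidirectional curve fitting.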
# [9] = CCTE_Harrill_HTTr_Apoptosis_MCF7: CCTE's 6-hour Apoptosis Assessment for the High-Throughput Transcriptomics (HTTr) Platform, in MCF-7 cells cultured in DMEM + 10% fetal bovine serum, Harrill Lab (AID 2284011; active = hit-call score of the fitted dose curve at least 0.9, where 1 is the maximum; inactive = score below 0.9)
# Method in brief: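 Apoptosis in MCF-7 cells grown in DMEM with 10% fetal bovine serum was scored after a six hour exposure by high content imaging of caspase-3/7 activation (CellEvent Caspase 3/7 Green), with DMSO serving as negative control and baseline.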
# [10] = CCTE_Harrill_HTTr_CellCount_MCF7: CCTE's Cell Proliferation Assessment for the High-Throughput Transcriptomics (HTTr) Platform, Harrill Lab (AID 2284012);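 note: cells exposed to compound for six hours; intended direction is loss of nuclei count meaning fewer cells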
# Method in brief: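 Cell count served as viability reporter: loss of Hoechst-stained nuclei, counted by high content imaging, marks decreased growth or survival. Exposure was 6 h in MCF-7 cells across eight concentrations, with DMSO as baseline.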
# Sequence of Cellular tumor antigen p53 (Homo sapiens) (P04637 whole entry, looked up): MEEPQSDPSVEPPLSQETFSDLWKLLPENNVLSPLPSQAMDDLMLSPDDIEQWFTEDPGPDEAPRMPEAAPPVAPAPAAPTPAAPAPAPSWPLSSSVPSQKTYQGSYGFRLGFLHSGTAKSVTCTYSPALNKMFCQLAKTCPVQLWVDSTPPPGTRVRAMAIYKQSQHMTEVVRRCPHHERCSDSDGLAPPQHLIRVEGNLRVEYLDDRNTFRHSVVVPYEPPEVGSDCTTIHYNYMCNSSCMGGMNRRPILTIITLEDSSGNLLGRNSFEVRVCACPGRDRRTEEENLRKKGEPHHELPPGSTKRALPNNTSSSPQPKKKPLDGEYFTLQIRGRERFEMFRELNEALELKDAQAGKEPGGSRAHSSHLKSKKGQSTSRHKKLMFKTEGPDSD
smiles,measurement,setting,value
CCc1ccc(S(=O)(=O)O)cc1,outcome,[1],inactive
same,outcome,[2],inactive
same,outcome,[3],inactive
same,outcome,[4],inactive
same,outcome,[5],inactive
same,outcome,[6],inactive
same,outcome,[7],inactive
C=CC[C@@H]1/C=C(\C)C[C@H](C)C[C@H](OC)[C@H]2O[C@@](O)(C(=O)C(=O)N3CCCC[C@H]3C(=O)O[C@H](/C(C)=C/[C@@H]3CC[C@@H](O)[C@H](OC)C3)[C@H](C)[C@@H](O)CC1=O)[C@H](C)C[C@@H]2OC,AC50,[1],36.5 µM (active)
same,outcome,[2],inactive
same,outcome,[3],inactive
same,outcome,[4],inactive
same,AC50,[5],36.8 µM (active)
same,AC50,[6],40.5 µM (active)
same,outcome,[7],inactive
CCOc1nc2cccc(C(=O)O)c2n1Cc1ccc(-c2ccccc2-c2nn[nH]n2)cc1,AC50,[1],21.9 µM (active)
same,AC50,[2],28.7 µM (active)
same,AC50,[3],35.8 µM (active)
same,AC50,[4],43.3 µM (active)
same,AC50,[5],44.3 µM (active)
same,AC50,[6],38.2 µM (active)
same,outcome,[7],inactive
Cc1ccc2c(Cl)cc(Cl)c(O)c2n1,AC50,[1],7.81 µM (active)
same,outcome,[2],inactive
same,AC50,[3],12.2 µM (active)
same,outcome,[4],inactive
same,AC50,[5],25.9 µM (active)
same,outcome,[6],inactive
same,AC50,[7],33.1 µM (active)
CC(C)(C)CC(=O)OCC(=O)[C@@]12OC(C)(C)O[C@@H]1C[C@H]1[C@@H]3CCC4=CC(=O)C=C[C@]4(C)[C@@]3(F)[C@@H](O)C[C@@]12C,outcome,[1],inactive
same,outcome,[2],inactive
same,outcome,[3],inactive
same,outcome,[4],inactive
same,outcome,[5],inactive
same,outcome,[6],inactive
same,outcome,[7],inactive
CC(=C\c1ccccc1)/C=C1/SC(=S)N(CC(=O)O)C1=O,outcome,[1],inactive
same,outcome,[2],inactive
same,outcome,[3],inactive
same,outcome,[4],inactive
same,outcome,[5],inactive
same,outcome,[6],inactive
same,outcome,[7],inactive
CC=C(C(=CC)c1ccc(O)cc1)c1ccc(O)cc1,outcome,[1],inactive
same,outcome,[2],inactive
same,outcome,[3],inactive
same,AC50,[4],4.02 µM (active)
same,outcome,[5],inactive
same,outcome,[6],inactive
same,AC50,[7],3.75 µM (active)
O=C(Nc1ccc(Oc2ccc(Cl)cc2)c(Cl)c1)c1cc(I)cc(I)c1O,AC50,[1],4.23 µM (active)
same,AC50,[2],4.05 µM (active)
same,AC50,[3],2.64 µM (active)
same,AC50,[4],3.93 µM (active)
same,AC50,[5],10.2 µM (active)
same,outcome,[6],inactive
same,AC50,[7],8.12 µM (active)
CCOC(=O)C1=C(C)NC(C)=C(C(=O)OCC)C1c1ccccc1/C=C/C(=O)OC(C)(C)C,AC50,[1],35.4 µM (active)
same,AC50,[2],38.6 µM (active)
same,AC50,[3],43 µM (active)
same,AC50,[4],39.5 µM (active)
same,AC50,[5],26.5 µM (active)
same,outcome,[6],inactive
same,outcome,[7],inactive
CCCCC(C)C(=O)O (stereo unspecified),outcome,[1],inactive
same,outcome,[2],inactive
same,outcome,[3],inactive
same,outcome,[4],inactive
same,outcome,[5],inactive
same,outcome,[7],inactive
Nc1nc2ccc(OC(F)(F)F)cc2s1,outcome,[1],inactive
same,AC50,[2],7.3 µM (active)
same,outcome,[3],inactive
same,AC50,[4],7.29 µM (active)
same,AC50,[5],23.9 µM (active)
same,AC50,[7],11.3 µM (active)
CO[C@@]1(NC(=O)CSCC#N)C(=O)N2C(C(=O)O)=C(CSc3nnnn3C)CS[C@@H]21,outcome,[1],inactive
same,outcome,[2],inactive
same,outcome,[3],inactive
same,outcome,[4],inactive
same,outcome,[5],inactive
same,outcome,[7],inactive
COC1=C(C(=O)O)N2C(=O)[C@@H](NC(=O)[C@H](N)C3=CCC=CC3)[C@H]2SC1,outcome,[1],inactive
same,outcome,[2],inactive
same,outcome,[3],inactive
same,outcome,[4],inactive
same,outcome,[5],inactive
same,outcome,[7],inactive
CCOC(=O)[C@H](CCc1ccccc1)N[C@@H](C)C(=O)N1[C@H](C(=O)O)C[C@@H]2CCC[C@@H]21,outcome,[1],inactive
same,outcome,[2],inactive
same,outcome,[3],inactive
same,outcome,[4],inactive
same,outcome,[5],inactive
same,outcome,[7],inactive
O=C(OOC(=O)c1ccccc1)c1ccccc1,outcome,[1],inactive
same,outcome,[2],inactive
same,outcome,[3],inactive
same,outcome,[4],inactive
same,outcome,[5],inactive
same,outcome,[6],inactive
same,outcome,[7],inactive
same,outcome,[8],inactive
same,outcome,[9],inactive
same,outcome,[10],inactive
CN=C(N)NCCC[C@H](N)C(=O)O,outcome,[1],inactive
same,outcome,[2],inactive
same,outcome,[3],inactive
same,outcome,[4],inactive
same,outcome,[5],inactive
same,outcome,[6],inactive
same,outcome,[7],inactive
Cc1ccc([N+](=O)[O-])c(N)c1,outcome,[1],inactive
same,outcome,[2],inactive
same,outcome,[3],inactive
same,outcome,[4],inactive
same,outcome,[5],inactive
same,outcome,[7],inactive
CCCCCCCCCCCCCCCC(=O)OC(C)C,outcome,[1],inactive
same,outcome,[2],inactive
same,outcome,[3],inactive
same,outcome,[4],inactive
same,outcome,[5],inactive
same,outcome,[7],inactive
FC(F)(F)C(Cl)Br (stereo unspecified),outcome,[1],inactive
same,outcome,[2],inactive
same,outcome,[3],inactive
same,outcome,[4],inactive
same,outcome,[5],inactive
same,outcome,[7],inactive
O=C1c2ccccc2C(=O)c2cc(O)ccc21,outcome,[1],inactive
same,AC50,[2],37.8 µM (active)
same,outcome,[3],inactive
same,outcome,[4],inactive
same,outcome,[5],inactive
same,AC50,[7],42.5 µM (active)
CCC1(CO)COCOC1,outcome,[1],inactive
same,outcome,[2],inactive
same,outcome,[3],inactive
same,outcome,[4],inactive
same,outcome,[5],inactive
same,outcome,[7],inactive
CC(=O)N[C@@H](CS)C(=O)O,outcome,[1],inactive
same,outcome,[2],inactive
same,outcome,[3],inactive
same,outcome,[4],inactive
same,outcome,[5],inactive
same,outcome,[7],inactive
